# A selection: hits, their analogues and other compounds. The true share with any hit is near 2.8%.
# POLH inh = DNA polymerase eta (human) inhibition; Q9Y253; recombinant Pol eta, fluorescent DNA replication assay; Potency, µM (highest dose often 114 µM), hits mostly inhibitors; 390,000 tested, 1.2% active; AID 588591
#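 Fluorescent replication assay: 50 nM final substrate added after a 15 min room-temperature compound preincubation with 10 nM enzyme. Signal taken at 0 min and again at 10 min.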
# PI5P4Ka inh = PI5P4K alpha (human) kinase inhibition. P48426. max response, %. 330,000 tested, 1.2% active. PI5P4Kalpha enzyme, ADP-Glo luminescence, 60 min; hits give low values; active = max response of -50% or lower; inconclusive = between -30% and -50%; inactive = -30% or higher; note: value at the top dose of about 77 µM
#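 Enzyme plus substrate dispensed, test compounds pinned in, then ATP (5 microM final) added. After 60 min at RT, ADP-Glo reagent 1 for 45 min and reagent 2 for 30 min preceded luminescence imaging.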
# WRN helicase inh = blocks human WRN helicase; Q14191; WRN helicase unwinding, fluorescent forked duplex, kinetic; Potency, µM (highest dose often 114 µM), hits mostly inhibitors; 360,000 tested, 0.46% active; AID 651768; note: nearly all actives have a fitted effect of over 55% in size
#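 Enzyme (20 nM final) and test compound sit together 15 min at room temperature before substrate addition. Substrate is a single-forked duplex oligonucleotide (100 nM) labelled with fluorophore and quencher, with 2 mM ATP; helicase unwinding raises red fluorescence, read kinetically.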
# Pol kappa inh = inhibitors of human DNA polymerase kappa. Q9UBT6. purified Pol kappa, fluorescent DNA synthesis assay, 10 min. 400,000 tested, 0.53% active. Potency, µM (titrated, usually from 107 µM), actives largely listed as inhibitors
# Target sequence (Q9UBT6 whole entry, looked up): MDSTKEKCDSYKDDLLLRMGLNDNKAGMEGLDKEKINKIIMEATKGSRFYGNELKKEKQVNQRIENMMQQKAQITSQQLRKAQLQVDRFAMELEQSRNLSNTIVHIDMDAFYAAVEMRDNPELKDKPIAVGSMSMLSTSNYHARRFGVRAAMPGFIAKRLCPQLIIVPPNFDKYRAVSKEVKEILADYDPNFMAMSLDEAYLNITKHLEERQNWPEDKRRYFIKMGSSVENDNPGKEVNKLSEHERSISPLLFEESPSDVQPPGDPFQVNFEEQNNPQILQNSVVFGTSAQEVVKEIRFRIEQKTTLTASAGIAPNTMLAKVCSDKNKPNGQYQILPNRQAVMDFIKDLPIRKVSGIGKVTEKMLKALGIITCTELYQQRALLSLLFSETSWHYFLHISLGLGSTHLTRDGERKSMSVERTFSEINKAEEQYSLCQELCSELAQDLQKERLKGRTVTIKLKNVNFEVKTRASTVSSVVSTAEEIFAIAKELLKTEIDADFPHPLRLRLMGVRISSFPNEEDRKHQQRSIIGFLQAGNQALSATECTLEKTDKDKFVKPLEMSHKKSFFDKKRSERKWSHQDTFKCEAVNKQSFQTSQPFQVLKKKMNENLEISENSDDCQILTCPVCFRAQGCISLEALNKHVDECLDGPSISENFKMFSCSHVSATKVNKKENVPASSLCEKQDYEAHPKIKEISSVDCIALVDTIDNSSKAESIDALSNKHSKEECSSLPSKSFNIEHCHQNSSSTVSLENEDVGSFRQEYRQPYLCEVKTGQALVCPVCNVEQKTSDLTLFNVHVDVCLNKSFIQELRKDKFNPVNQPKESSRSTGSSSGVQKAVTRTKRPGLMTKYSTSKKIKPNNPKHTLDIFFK
#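 Enzyme at 10 nM met test compounds for 15 min at room temperature. Substrate addition (50 nM final) began the reaction, which was monitored by fluorescence at 0 and 10 min.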
# Pol iota inh = DNA polymerase iota (human) inhibition. Q9UNA4. Pol iota fluorescent replication assay, 10 min. Potency, µM (titrated, usually from 115 µM), hits mostly inhibitors. 390,000 tested, 1% active. AID 588590
#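 Pol iota at 10 nM preincubated 15 min with compounds at room temperature; reaction started with fluorescent substrate, 50 nM final. Fluorescence read kinetically at 0 and 10 min; buffer-only wells as negative control.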
# Pol beta inh-1 = inhibitors of human DNA polymerase beta; P06746; Pol beta primer extension/strand displacement, fluorescence kinetic; Potency, µM (highest dose often 114 µM), actives largely listed as inhibitors; 340,000 tested, 1.3% active
#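 Curves were derived by four-parameter Hill fits of normalized qHTS data. The kinetic fluorescent primer-extension read was taken at 0 and 10 min after 50 nM substrate, following a 15 min room-temperature preincubation of 10 nM enzyme with compounds.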
# Pol beta inh-2 = Inhibitors of human DNA polymerase beta, hit validation; Potency, µM, usual class: inhibitors; Pol beta primer extension/strand displacement, fluorescence kinetic; shares compounds with Pol beta inh-1; 250 tested, 87% active; calls by dose curve
# Klenow counter = counter-screen for DNA polymerase beta inhibitors: Klenow fragment inhibition; shares compounds with Pol beta inh-1; Klenow exo- polymerase counter-screen, fluorescent DNA substrate; activity change, negative = inhibition, % at 57.1 µM; 250 tested, under 10 active
# HIV RT inh = counter-screen for DNA polymerase beta inhibitors: HIV-1 RT inhibition. HIV-1 RT polymerase activity, counter-screen. 250 tested, under 10 active. activity % (negative = inhibition, positive = activation), % at 57.1 µM. shares compounds with Pol beta inh-1
# POLB valid = DNA polymerase beta inhibition, radiolabeled validation; 110 tested, 91% active; radiolabeled primer extension gel assay, phosphorimager; AID 540325; shares compounds with Pol beta inh-1; inhibition, % at 10 µM;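 active = inhibition at 10 µM of 30% or more; inconclusive = no clear call, values can overlap the other calls; inactive = inhibition at 10 µM under 30%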
# Numbers stand for hits; - = inactive; ? = inconclusive; . = not tested or not shown; [ ] = dose if it differs, or a comment. Unless noted, calls come from the whole dose curve; as a rule, active = well fitted curve in the direction sought with a large enough effect; inconclusive = small, poorly fitted or top-dose-only effect, or another doubt; inactive = no such curve, though single readings can be large; an effect the other way counts as inactive or inconclusive.
SMILES,POLH inh,PI5P4Ka inh,WRN helicase inh,Pol kappa inh,Pol iota inh,Pol beta inh-1,Pol beta inh-2,Klenow counter,HIV RT inh,others
CC(C)NC(=O)c1ccc2c(=O)n(CC3CCCO3)c(=S)[nH]c2c1 (stereo unspecified),-,-,-,-,-,-,.,.,.,
COc1cc(NC(=O)c2cccs2)c(C(=O)OCC(=O)NCc2ccco2)cc1OC,10µM,-,?,79µM,?,13µM,32,-,-,
O=C(O)c1ccccc1CSc1ccccn1,-,-,-,-,-,-,.,.,.,
CC(C)C(NC(=O)OCc1ccccc1)C(=O)OCC(=O)NCc1ccco1 (stereo unspecified),8.9µM,?,?,?,?,20µM,?,-,-,POLB valid=84
O=C(OCc1ccccc1)/C(=C/c1ccccc1Cl)NC(=O)c1ccco1,-,-,-,-,-,-,.,.,.,
CCCOc1ccc(C(=O)Nc2ccc3oc(-c4ccc(N(C)C)cc4)nc3c2)cc1,-,.,.,-,-,-,.,.,.,
CC1=C(c2ccc(Cl)cc2)[N+](=O)C(C)(C)N1[O-],-,?,-,-,?,-,.,.,.,
N/C(COc1cccc(C(F)(F)F)c1)=N\NC(=O)c1cccnc1Oc1ccccc1,-,-,-,-,-,-,.,.,.,
O=c1ccn([C@@H]2O[C@H](CNS(=O)(=O)C3CC3)[C@@H](O)[C@H]2O)c(=O)[nH]1,-,-,-,-,-,.,.,.,.,
Clc1ccc(N=c2ssnc2Cl)nc1,-,-,-,-,-,-,.,.,.,
CC(C)(C)C1CCc2sc(C(=O)NNC(=O)CCl)cc2C1 (stereo unspecified),-,-,-,-,?,-,.,.,.,
Cc1oc2ccc(O)c(CN3CCOCC3)c2c1C(=O)Nc1ccc(C(C)C)cc1,-,.,.,-,-,-,.,.,.,
Cc1ccccc1-c1nc2scc(CCNS(=O)(=O)c3ccccc3)n2n1,-,.,.,-,-,-,.,.,.,
N#Cc1c2nc3ccccc3nc2n2cc(NC(=O)c3ccc(F)cc3)ccc12,35µM,?,20µM,?,?,6.3µM,10,-,-,
CCOC(=O)c1cc(-c2ccc([N+](=O)[O-])cc2)nc2c1c(=O)[nH]c(=O)n2Cc1ccccc1,45µM,-,-[11.6 µM],-,?,2.5µM,14,-,-,
O=C(Nc1cc(S(=O)(=O)Nc2ccc(Cl)cc2)ccc1O)c1ccc(S(=O)(=O)N2CCCCCC2)cc1,?,-,?,-,?,5.6µM,22,-,-,POLB valid=67
COc1cccc(-c2nc(CS(=O)CC(=O)NC3CCCCC3)c(C)o2)c1 (stereo unspecified),-,-,-,-,-,-,.,.,.,
CC(C)[C@@H](CO)NC(=O)c1ccc2c3n(nc2c1)-c1ccccc1CO3,-,-,-,-,-,-,.,.,.,
Cc1ccc(OCC(=O)NNC(=O)C2CCCO2)c(C)c1 (stereo unspecified),-,-,-,-,-,-,.,.,.,
Cc1cc(SCC(=O)c2ccc(O)c(O)c2)nc2ccccc12,11µM,-,?,50µM,40µM,14µM,11,-,?,
O=C(CSc1nnc(-c2ccco2)o1)N1CCN(c2ccccc2)CC1,-,-,-,-,-,?,.,.,.,
N=C1C(c2nc3ccccc3s2)=C(O)CN1NC(=O)c1c[nH]c2ccccc12,-,-,-,-,?,13µM,25,-,-,POLB valid=52
Cc1cc(C)n2nc(SCc3cc(=O)oc4cc(O)ccc34)nc2n1,.,.,.,.,.,13µM,22,-,-,POLB valid=84
CCn1cc(S(=O)(=O)c2ccccc2)c(=O)c2cc(F)c(N3CCCC3)cc21,-,.,.,-,-,-,.,.,.,
O=C(Nc1ccc2nn(-c3ccccc3)nc2c1)c1ccc(Br)o1,79µM,.,-,?,?,20µM,20,-,-,
SMILES,POLH inh,PI5P4Ka inh,WRN helicase inh,Pol kappa inh,Pol iota inh,Pol beta inh-1,Pol beta inh-2,Klenow counter,HIV RT inh,others
C#CCn1c(=NC(=O)c2cccs2)sc2cccc(OC)c21,?,-,-,-,?,20µM,32,-,-,POLB valid=77
Cc1ccc(O)c(C(=O)c2cnn(C(=O)COc3ccc(Cl)cc3)c2)c1,?,-,-,-,-,5.6µM,14,-,-,
Cc1cc2[nH]c(=O)c(=O)[nH]c2cc1S(=O)(=O)N1CCN(c2cccc(C)c2C)CC1,?,-,?,?,?,11µM,28,-,-,POLB valid=73
O=C(O)c1ccc(-c2ccc(-c3ccccc3)cc2)s1,.,.,.,.,.,16µM,20,-,-,
CC(C)CN(C(=O)COC(=O)c1cc2c(s1)CCC2)C1CCS(=O)(=O)C1 (stereo unspecified),3.5µM,-62,?,40µM,20µM,13µM,22,-,-,
COC(=O)c1sccc1-c1ccc(C(=O)Nc2cccc(Cl)c2)o1,?,-,?,-,?,14µM,18,-,-,
CN(C(=O)c1cccc(NC(=O)Cc2ccc(NC(=O)C3CCCN(S(=O)(=O)c4cccc([N+](=O)[O-])c4)C3)cc2)c1)C1CCC1 (stereo unspecified),-,-,-,-,-,.,.,.,.,
CN(C)S(=O)(=O)c1ccc(Cl)c(C(=O)NNC(=O)Cn2ccc(C(F)(F)F)n2)c1,-,-,-,-,-,.,.,.,.,
CCOc1ccc(C(=O)OCC(=O)N2CC(C)OC(C)C2)cc1OCC (stereo unspecified),-,-,-,-,-,-,.,.,.,
CN1/C(=C\C=N\O)C(C)(C)c2ccccc21,-,-,-,-,-,-,.,.,.,
CCCCCn1c(N)c(-c2nc3ccccc3o2)c2c([N+](=O)[O-])nn(C)c(=O)c21,?,-,-,-,-,1.4µM,11,-,-,
C=CCn1c(SCc2cc(=O)n3ccsc3n2)nnc1C1CCCCC1,79µM,.,-[11.6 µM],?,25µM,20µM,?,-,-,POLB valid=87
COc1ccc(Cc2nnc(NC(=O)Cc3cccs3)s2)cc1OC,6.3µM,-92,?,79µM,?,8.9µM,?,-,-,
O=C(O)CCc1ccc(-c2cccs2)n1NC(=O)c1cccs1,-,-,-,-,-,?,.,.,.,
COc1ccc(C2c3[nH]c4ccccc4c3CCN2C(=O)Cc2nonc2C)c(F)c1 (stereo unspecified),-,-,-,-,-,-,.,.,.,
COc1ccc(OCC(=O)OCCN2C(=O)c3ccccc3C2=O)cc1,-,-,-,-,-,20µM,32,-,-,POLB valid=85
CC(C)n1c(=S)[nH]c2scc(-c3cccs3)c2c1=O,18µM,-82,-,?,20µM,7.9µM,22,-,-,POLB valid=98

# Screening data from PubChem.
